Hits are enriched below; roughly 12% of the tested compounds scored in any of these assays.
HP1b chromo inh = HP1-beta chromodomain-methylated histone interaction inhibition; 0.56% of 390,000 active; AlphaScreen HP1-beta / biotin-H3K9me3 peptide binding; P83916; Potency, µM (highest dose often 114 µM), inactives show top-dose activity change, negative = inhibition, usual class: inhibitors; AID 540317; note: nearly all actives have a fitted effect of over 70% in size
Target sequence (P83916 whole entry, looked up): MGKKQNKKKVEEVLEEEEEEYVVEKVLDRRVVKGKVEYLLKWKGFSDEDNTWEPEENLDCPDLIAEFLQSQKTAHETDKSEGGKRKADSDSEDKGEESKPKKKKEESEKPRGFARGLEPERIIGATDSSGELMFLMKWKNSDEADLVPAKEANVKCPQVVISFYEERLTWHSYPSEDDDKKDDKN
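HP1-beta protein (50 nM final) preincubated 30 min at room temperature with biotinylated H3(1-18)K9me3 peptide (50 nM) in PBS pH 7.4, 0.01% Tween-20, then compound added for 30 min. AlphaScreen streptavidin donor/nickel chelate acceptor beads (10 ug/mL final), 30 min dark, luminescence read.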
Sfp PPTase inh = inhibitors of Bacillus subtilis Sfp phosphopantetheinyl transferase | Q9F4F7 | Biochemical Sfp PPTase activity, qHTS | Potency, µM, for the others: largest response in the series, negative = inhibition, usual class: inhibitors | 3.5% of 310,000 active | AID 1490;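 note: the enzyme is Sfp with the accession as filed and its product quenches rhodamine fluorescence; 0% = enzyme reaction without inhibitor and -100% = no enzyme wells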
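Sfp 15 nM + cpd, 15 min RT; start w/ rhodamine-CoA 5 uM, BHQ-2-YbbR 12.5 uM (final); 50 mM Hepes pH 7.6, 10 mM MgCl2, 0.01% NP-40, 0.01% BSA; read 525/598 nm at 0 and 30 min.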
JMJD2A Tudor = inhibitors of human JMJD2A Tudor domain. O75164. AlphaScreen JMJD2A-Tudor / H3K4me3 peptide binding. Potency, µM (doses to about 114 µM), without a hit: at the highest dose activity change, negative = inhibition, actives largely listed as inhibitors. 4.4% of 390,000 active. AID 504339; note: % is set by controls: 0 for no effect and ±100 for the full control effect; nearly all actives have a fitted effect of over 50% in size
BAZ2B block = blocks human BAZ2B. 4.4% of 360,000 active. Q9UIF8. Potency, µM (series often up to 114 µM), for the others: at the highest dose activity change, negative = inhibition, usual class: inhibitors. AlphaScreen BAZ2B-H3K14Ac peptide displacement; note: % is set by controls: 0 for no effect and ±100 for the full control effect; nearly all actives have a fitted effect of over 60% in size
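AlphaScreen luminescence quantifies BAZ2B engagement of H3K14Ac peptide; the protein and biotinylated peptide are both at 50 nM final, buffer PBS pH 7.4 with 0.01% Tween-20, all steps at room temperature.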
L3MBTL1 block = L3MBTL1 (human) inhibition | Q9Y468 | AlphaScreen L3MBTL1–H3K9me1 peptide binding | Potency, µM (series often up to 57.1 µM), for inactives: at the highest dose activity, negative = inhibition, usual class: inhibitors | 0.66% of 230,000 active; note: % is set by controls: 0 for no effect and ±100 for the full control effect; nearly all actives have a fitted effect of over 60% in size
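AlphaScreen assay: L3MBTL1 (50 nM final) was preincubated 30 min at room temperature with biotinylated H3(1-15)K9me1 peptide (75 nM final), then 30 min with library compounds; streptavidin donor and nickel chelate acceptor beads (10 ug/mL final) added, 30 min dark.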
G9a block = blocks human histone lysine methyltransferase G9a; Q96KQ7; G9a H3K9 monomethylation, AlphaScreen, 2 h; Potency, µM (highest dose often 102 µM), without a hit: at the highest dose activity, negative = inhibition, hits mostly inhibitors; 8.8% of 350,000 active; AID 504332; note: % is set by controls: 0 for no effect and ±100 for the full control effect; nearly all actives have a fitted effect of over 75% in size
Target sequence (Q96KQ7 913-1193 limits assumed): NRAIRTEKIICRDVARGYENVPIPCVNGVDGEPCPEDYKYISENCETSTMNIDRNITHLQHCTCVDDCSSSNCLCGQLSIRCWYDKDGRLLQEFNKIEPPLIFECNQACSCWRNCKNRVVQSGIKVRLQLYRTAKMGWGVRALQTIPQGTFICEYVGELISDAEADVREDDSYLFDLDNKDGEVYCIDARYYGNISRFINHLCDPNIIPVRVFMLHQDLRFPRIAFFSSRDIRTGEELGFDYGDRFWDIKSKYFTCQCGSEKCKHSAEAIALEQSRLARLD
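Enzyme 20 nM + cpd, 15 min RT; add b-H3K9 pep 500 nM / SAM 20 uM; 2 h RT; anti-H3K9me1 Ab 0.5 ug/mL + SA donor / anti-rabbit acceptor beads 20 ug/mL each, 10 min; AlphaScreen read.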
The depositor's hits bear a star; u = inconclusive; x = no result given; [ ] = remark or other dose. Calls come from the whole dose curve; as a rule, active = well fitted curve in the direction sought with a large enough effect; inconclusive = small, poorly fitted or top-dose-only effect, or another doubt; inactive = no such curve, though single readings can be large; an effect the other way counts as inactive or inconclusive. Potency is the fitted concentration of half-maximal effect.

SMILES	HP1b chromo inh	Sfp PPTase inh	JMJD2A Tudor	BAZ2B block	L3MBTL1 block	G9a block
C=CCc1cccc2cc(C(=O)Nc3ccccc3C(=O)O)c(=O)oc12	4%	-5%	-35%	50µM*	-28%	13µM*
CCN(CC)C(=O)c1sc2c(c1C)c(=O)n(Cc1ccccc1)c(=O)n2Cc1c(C)cc(C)cc1C	27%	x	-15%	-16%	x	-5%[59 µM]
Cc1ccc(NC(=O)CCC(=O)N2CCSc3ccccc32)cc1	46%	x	-7%	-20%	x	0%[59 µM]
Cc1ccc(-c2nc3sc(CCNC(=O)c4ccc(C)c(C)c4)c(C)n3n2)cc1	25%	x	u	2%	x	u
Nc1nc(-c2cccc(NS(=O)(=O)c3ccccc3)c2)cs1	-16%	0%	u	u	-3%	45µM*
COc1ccc(OC)c(/C=N/n2c(-c3n[nH]c4c3CCC4)n[nH]c2=S)c1	8%	-7%	6.3µM*	-6%	42%	x
CCCCOC(=O)CSc1nnc(-c2ccccc2)o1	111%	x	31%	61%	x	13%[59 µM]
CSc1ccccc1C(=O)OCC(=O)N1CCCCCC1	6%	x	-8%	x	8%	x
CC(=O)N1CCN(c2csc3ccc(Br)cc3c2=O)CC1	28%[57 µM]	x	-11%	-14%	x	-32%[59 µM]
Cc1ccc(CCNC(=O)CNS(=O)(=O)c2ccc3nc(C)sc3c2)cc1	64%	11%	-7%	-2%	x	x
CCC(CO)n1c(=S)[nH]c2cc(OC)c(OC)cc2c1=O (configuration not stated)	38%	-30%	25µM*	-17%	x	18µM*
O=C(Cc1cccs1)NNC(=S)NCc1ccco1	25%	7%	-17%	-3%	-4%	50µM*
COc1ccc(-n2nc3c(c2NC(=O)COc2cccc(OC)c2)CS(=O)(=O)C3)cc1	-19%	50µM*	u	u	x	18µM*
CCOC(=O)C(C)Sc1ccc2nnc(-c3ccc(F)cc3)n2n1 (configuration not stated)	40%	u	-6%	0%	4%	7.9µM*
Cc1cc(C)nc(/N=C2\NC(=O)CC(C(=O)O)N2c2ccc(C)c(C)c2)n1 (configuration not stated)	-2%	5%	13µM*	-10%	5%	-38%
O=C1CC(c2ccco2)CC(O)=C1C=NCC1NCCc2ccccc21 (configuration not stated)	13%	-2%	-21%	-6%	2%	-24%[59 µM]
Cc1c(C)n(Cc2ccccc2)c2ccc(C(=O)NCCN3CCOCC3)cc12	7%	0%	u	u	x	u
Cc1c(NC(=O)C2CC=CCC2C(=O)O)c(=O)n(-c2ccccc2)n1C (configuration not stated)	11%	9%	-19%	79µM*	x	-47%[12.7 µM]
O=C(NC1CCCCC1)NC1CC2CCC(C1)N2C(=S)NCc1ccco1 (configuration not stated)	11%	45µM*	-19%	-11%	-3%	-26%[59 µM]
Cc1ccc(NC(=O)CSc2n[nH]c(-c3ccc(F)cc3)n2)cc1F	26%[57 µM]	x	-16%	0%	x	-3%[59 µM]
COc1ccc(C(CNC(=O)C(=O)Nc2ccc3c(c2)OCO3)N2CCN(C)CC2)cc1 (configuration not stated)	19%	x	-6%	10%	-2%	-26%[59 µM]
CCSc1nnc(-c2cccc(S(=O)(=O)N(C)C)c2)n1-c1cc(OC)ccc1OC	29%	13%	-13%	13%	0%	u
COc1ccc(CCNC(=O)c2ccc3c(Cl)c4c(nc3c2)CCCC4)c(OC)c1	65%	x	-18%	13%	x	0%[59 µM]
COc1ccc2c(c1)CCc1c(C(=O)Nc3c(C)nn(Cc4c(Cl)cccc4Cl)c3C)noc1-2	21%	x	-14%	-1%	x	-45%[59 µM]
CC(=O)Nc1ccn(C2OC(C(COC(C)=O)NC(=O)C3CCCN3C(=O)OC(C)(C)C)C(OC(C)=O)C2OC(C)=O)c(=O)n1 (configuration not stated)	40%	6%	6%	x	x	x
SMILES	HP1b chromo inh	Sfp PPTase inh	JMJD2A Tudor	BAZ2B block	L3MBTL1 block	G9a block
COc1ccc(N2CCN(C(=O)c3cn(C4CCCC4)c(=O)c4c3c3ccccc3n4C)CC2)cc1	u	1%	14µM*	u	x	32µM*
O=[S+]([O-])(c1ccc(-c2ccccc2)cc1)N1CCN([S+](=O)([O-])c2ccc3c(c2)OCCO3)CC1	x	x	-14%	x	x	x
Cn1c(CN2CCCC2)nc2cc(NS(=O)(=O)c3ccccc3)ccc21	24%	14%	-22%	-2%	-8%	-15%[59 µM]
Cc1sc2nc(-c3cccnc3)[nH]c(=O)c2c1-c1ccccc1	-12%	45µM*	-17%	x	2%	11µM*
Cc1cc(C)c(OCC(=O)OCC(=O)NC2CCCCCCC2)c(C)c1	39%	10%	16%	0%	x	-12%[0.501 µM]
Cc1ccccc1NC(=O)CSc1nc(-c2ccco2)nc2cc(=O)[nH]n12	35%	x	-15%	u	x	-38%[59 µM]
O=C(CN1CCN(C(=O)c2ccco2)CC1)N1CCc2[nH]c3ccccc3c2C1	26%	35µM*	-15%	-24%	0%	22µM*
C=CCOc1ccc2ccccc2c1CNn1cn[nH]c1=S	31%	-7%	u	-9%	-3%	x
S=c1nc[nH]c2c1ncn2-c1ccc(Cl)cc1	u	x	50µM*	x	x	x
COc1c(F)c(F)c(C(=O)Nc2ccc(N3CCN(Cc4ccccc4)CC3)cc2)c(F)c1F	-2%	20%	-23%	-32%	x	18µM*
CCOC(=O)c1ccc(NC(=O)C2CCCN(c3ncnc4onc(-c5ccc(F)cc5)c34)C2)cc1 (configuration not stated)	32%	x	3%	6%[57.1 µM]	x	-3%[59 µM]
COC(=O)c1ccccc1C(=O)c1ccc(OCCN2CCCCC2)cc1	x	5%	x	x	x	-43%[12.7 µM]
CN(C)CCN(C(=O)c1ccc(S(=O)(=O)N2CCCC2)cc1)c1nc2ccc(Br)cc2s1	35%	-17%	-24%	-18%	x	71µM*
c1cc2c(cc1CNc1ccc(N3CCOCC3)cc1)OCO2	u	x	50µM*	x	u	x
Cc1ccc(C)c(SCC(=O)N(C)CC(=O)Nc2ccc(N3CCOCC3)cc2)c1	8%	x	-17%	-35%	-15%	45µM*
O=C(c1ccc(N2CCCCC2)c([N+](=O)[O-])c1)N(Cc1ccccc1)c1ccccn1	u	13%	45µM*	32µM*	-25%	u
CCOc1cccc(/C=C2\NC(=S)N(c3ccccc3)C2=O)c1O	-1%	2%	-32%	-26%	-2%	u
COc1cc(NC(=O)c2nn(C)c3c2COc2ccccc2-3)cc(OC)c1OC	59%	x	3%	5%	x	u
COc1cc(OC)cc(-c2n[nH]c(=S)n2-c2ccc3c(c2)OCCO3)c1	14%	-22%	4.5µM*	-25%	-2%	3.5µM*
COc1ccccc1C(=O)Oc1c(Sc2ccccc2)c(C)nn1C(C)(C)C	62%	x	23%	24%	x	55%[59 µM]
